ROCK2 blocker: ROCK2 (human) kinase inhibition | O75116 | purified ROCK2, Kinase-Glo ATP depletion luminescence | inhibition, % at 6 µM | 0.35% of 60,000 active | AID 604;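 active = inhibition above the screen-wide mean inhibition plus 3 SD, cut at about 18% in these data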
PKA inh: PKA (human) kinase inhibition. P17612. PKA Kemptide phosphorylation, Kinase-Glo ATP luminescence. inhibition, % at 6 µM. 0.1% of 65,000 active. AID 524;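 active = inhibition above the screen-wide mean inhibition plus 3 SD, cut at about 21% in these data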
MKP-1 inh: blocks human MKP-1 phosphatase activity; P28562; recombinant MKP-1, OMFP hydrolysis fluorescence; inhibition, %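 (compounds tested at a single concentration somewhere between 10 and 100 µM)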; 0.15% of 65,000 active;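 active = inhibition above about 50%, limit read from the data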
Cdc25B block: human M-phase inducer phosphatase 2 inhibition. recombinant Cdc25B, OMFP fluorescence Ex485/Em525. 0.1% of 65,000 active. inhibition, %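 (compounds tested at 10 µM final in the well)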. P30305; in the data active = inhibition above about 50%
WNV protease inh: blocks West Nile virus NS2B-NS3 protease activity; P06935; WNV NS2B-NS3 protease, fluorogenic substrate Ex360/Em465; stronger effect = lower value; z-score (test concentration not listed); 0.18% of 65,000 active; AID 577; in the data active = z-score below about -3
Target sequence (P06935 1371-1501 limits assumed): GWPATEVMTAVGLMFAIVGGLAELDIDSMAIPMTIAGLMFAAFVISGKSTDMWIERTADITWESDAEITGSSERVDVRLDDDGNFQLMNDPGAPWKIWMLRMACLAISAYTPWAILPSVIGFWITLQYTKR
Target sequence (P06935 1502-1679 limits assumed): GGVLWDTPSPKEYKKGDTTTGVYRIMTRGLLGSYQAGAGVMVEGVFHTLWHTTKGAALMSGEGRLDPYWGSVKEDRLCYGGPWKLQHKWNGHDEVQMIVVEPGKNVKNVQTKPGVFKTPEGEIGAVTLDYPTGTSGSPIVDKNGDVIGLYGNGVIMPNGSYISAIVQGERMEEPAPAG
Large screens that a line does not name were inactive. The list is not random: actives were taken first. Their share in the collection is about 0.67%.

CCN1CCN(c2nc3c(c(=O)[nH]c(=O)n3C)n2CCCSc2ncccn2)CC1	WNV protease inh -3.8
CC(=O)n1cc(-c2ccncc2)c2ccccc21	ROCK2 blocker 61, PKA inh 26
Cc1ncoc1C(=O)Nc1cccc(Cl)c1	none
CCCCOn1c(C)c(C(=O)OCC)c2c3nonc3ccc21	none
CCC(=O)N1CCc2cc(Br)cc(S(=O)(=O)CC(=O)OC)c21	WNV protease inh -4.8
COc1ccc(OC)c(NS(=O)(=O)c2ccc(Cl)s2)c1	none
CC1CCCCC1NC(=O)CCn1c(=O)oc2ccccc21 (configuration not stated)	MKP-1 inh 77
CCCN(CCC)CCNC(=O)CS(=O)Cc1nc(-c2ccc(C)cc2)oc1C (configuration not stated)	none
Clc1ccc(OCCN2CCN(c3ncnc4sccc34)CC2)cc1	PKA inh 36
CCN(CC)CCNC(=O)C(C(=O)c1ccccc1)n1ccccc1=O (configuration not stated)	none
CCc1cccc2c(C#N)cn(CC(=O)NCc3ccco3)c12	WNV protease inh -3.9
CCOC(=O)CC(=O)CSc1nnc2sc3ccccc3n12	MKP-1 inh 78
CCN(CC)C(=O)c1cc2c(=O)n3cccc(C)c3nc2n1C	Cdc25B block 74
O=C(c1cccs1)N1CCN(C(=O)c2ccco2)c2ccccc2C1	WNV protease inh -4.8
CCn1c(=O)cc(SCC(=O)N2CCN(Cc3ccc4c(c3)OCO4)CC2)c2ccccc21	MKP-1 inh 56 (no result: ROCK2 blocker)
Cc1ccc(S(=O)(=O)NCCSc2nnnn2-c2ccc(C(N)=O)cc2)cc1	PKA inh 54
CC(=O)c1cccc(NC(=O)NCc2ccccn2)c1	none
COc1ccc(OCC(=O)Nc2ccc(S(=O)(=O)Nc3cc(C)nc(C)n3)cc2)cc1	none (no result: ROCK2 blocker)
CCOC(=O)C1CCN(S(=O)(=O)c2ccc(NC(=O)OC)cc2)CC1	none
CC(=O)c1cc(C#N)c(SCc2ccncc2)nc1C	ROCK2 blocker 28
O=c1c2c(n3nnnc3n1-c1ccccc1)-c1ccccc1CC21CCCC1	none
CCN(CC)C(=O)N1CCC(NC(=O)Cc2ccccc2)CC1	none (no result: ROCK2 blocker)
CCOc1ccc(N(CC(=O)N2CC=C(c3ccccc3)CC2)S(=O)(=O)c2c(C)noc2C)cc1	none
COc1ccc(-c2cc(-c3c(O)c(OC)c4occc4c3OC)[nH]n2)cc1OC	none
O=C1CN(c2ccc(Br)cc2)C(=O)N1CC(=O)N1CCCc2ccccc21	none
CN(c1ccccc1)c1nc2ccsc2c(=O)s1	none (no result: ROCK2 blocker)
Cc1[nH]nc2c1C(c1ccc(F)cc1)C(C#N)=C(N)O2 (configuration not stated)	none
COc1cc2c(cc1NC(=O)COC(=O)Cn1cnc3ccccc31)oc1ccccc12	PKA inh 24
CN(C)C(=O)CSc1nnc2sc3ccccc3n12	none
CC(C)(C)c1cc(C(=O)O)c(CN2CCCCC2)o1	Cdc25B block 79
CCCn1c(SCC(=O)Nc2sc(C)c(C)c2C(=O)OC)nc2c1c(=O)n(C)c(=O)n2C	WNV protease inh -3.8
COC1(OC)N=C(N)C2(C#N)C(c3ccc4c(c3)OCO4)C12C#N (configuration not stated)	ROCK2 blocker 29
Cc1onc(-c2ccccc2)c1C(=O)N1CCN(C/C=C/c2ccccc2)CC1	ROCK2 blocker 22
c1ccc2c(c1)OCC(c1nnc3sc(-c4ccc5c(c4)OCO5)nn13)O2 (configuration not stated)	none
CCOC(=O)C1CCN(S(=O)(=O)c2ccc(C(=O)OC)cc2)CC1	WNV protease inh -5.5
Cc1ccc(O)c(C(=O)c2cnc3c(c2)CN(CCC(C)C)C(=O)N3)c1	none
CCOc1ccc(CCNC(=O)C2CCN(c3nn4c(=O)cc(C)nc4s3)CC2)cc1	none
O=C(CSc1nc2ccccc2c(=O)[nH]1)Nc1ccc(S(=O)(=O)N2CCCC2)cc1	MKP-1 inh 53
Cc1[nH]nc2c1C(c1ccc(-c3ccccc3C#N)o1)C(C#N)=C(N)O2 (configuration not stated)	ROCK2 blocker 40
CC(=O)c1cccc(NC(=O)NCc2cccs2)c1	ROCK2 blocker 20
O=C(O)c1ccc(CN2CCCCC2)o1	none
COc1ccc(OC)c(NS(=O)(=O)c2cccs2)c1	WNV protease inh -6
O=C(NCc1ccc2c(c1)OCO2)c1ccc2snnc2c1	ROCK2 blocker 38
Cc1ccc(Cl)cc1NC(=O)c1ocnc1C	WNV protease inh -3.4 (no result: ROCK2 blocker)
NC(=O)SC/C(=N\S(=O)(=O)c1ccccc1)Nc1ccccc1	none
O=C(c1ccc2c(=O)n(C3CCCC3)c(=S)[nH]c2c1)N1CCN(C2CCCCC2)CC1	MKP-1 inh 52
C=CCSC1=C(C#N)C2(CCCCC2)C(C#N)C(=O)N1 (configuration not stated)	none
NC(=O)c1c(-c2cccs2)csc1N	ROCK2 blocker 21
CN1Cc2cc(C(=O)c3cc(Cl)cc(CSc4ncccn4)c3O)cnc2NC1=O	MKP-1 inh 55
Cc1ccc2c(c1)cc(CN(Cc1ccc3c(c1)OCO3)S(=O)(=O)c1ccccc1)c1nnnn12	none
COc1ccc(C2=Nn3c(nnc3-c3ccc(OC)cc3)SC2)cc1	WNV protease inh -9.6
OC(CNCCCN1CCCCC1)COc1ccccc1 (configuration not stated)	WNV protease inh -6
CN1/C(=N\O)c2cccc3cccc1c23	ROCK2 blocker 37
Cc1ccc(NC(=O)C2CCCNC2=O)nc1 (configuration not stated)	none
C/C(CC1(O)C(=O)N(Cc2ccccc2)c2ccccc21)=N\O (configuration not stated)	WNV protease inh -6.4
CC(=O)n1c2ccccc2c2c1c1ccccc1n2C	none
Cn1nnc2cc(C(=O)NCc3ccc4c(c3)OCO4)ccc21	none
COCCn1nnnc1CN(Cc1cc2cc(OC)c(OC)cc2[nH]c1=O)C1CCCC1	none
Cc1ccc(OCc2ccc(C(=O)Nc3nccs3)o2)cc1	none
CC1CCCC(NC(=O)CCn2c(=O)oc3ccccc32)C1C (configuration not stated)	none
Brc1cccc(-c2cnc3n2CCCCC3)c1	WNV protease inh -4.2
Cc1ocnc1C(=O)Nc1ccc(Cl)cc1	none
O=C(c1cccs1)N1CCOCC1	none
N#Cc1cccc(NC(=O)CSc2ccccc2)c1	ROCK2 blocker 19
c1ccc(-c2noc(CSc3nnc(Cc4cccs4)n3-c3ccccc3)n2)cc1	none
Cc1ccc(NC(=O)CC2SC3=NCCN3C2=O)cc1 (configuration not stated)	none (no result: ROCK2 blocker, MKP-1 inh, Cdc25B block, WNV protease inh)
O=C(NCc1cccnc1)c1ccc(CS(=O)(=O)Cc2ccc(Cl)cc2)o1	none
O=C(Nn1c(=S)[nH]c2ccccc2c1=O)c1ccncc1	ROCK2 blocker 20
CCOc1ccc(NC(=O)CSc2nccn2C)cc1	none (no result: ROCK2 blocker)
CCC(=O)N1CCc2cc(Br)cc(S(=O)(=O)NCCN3CCOCC3)c21	none (no result: ROCK2 blocker)
COc1cccc2cc(-c3csc(CCn4nc(C)cc4C)n3)c(=O)oc12	WNV protease inh -4.6
CC(c1ccco1)N(C(=O)C12CC3CC(CC(C3)C1)C2)c1ccccn1 (configuration not stated)	none

High-throughput results (PubChem)
